Growth data for 9 molecules are collected here from PubChem BioAssay (NCI).

About 83,000 compounds went through this panel and 20% of them were active in at least one assay; those are over-represented in the sample as a whole.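 The test compound was applied at a single concentration to cells in 96-well plates for 48 hours, and percent growth was recorded.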 Unmarked numbers belong to inactive results. Active and inactive are the calls of the source. How the source made its calls: active means growth percent below 10; inactive means the rest.

Test systems include SK-MEL-2 melanoma; EKVX NSCLC; SN12C renal; UO-31 renal; TK-10 renal; ACHN renal; CAKI-1 renal; A498 renal; CCRF-CEM leukemia; MOLT-4 leukemia; RPMI-8226 leukemia; OVCAR-8 ovarian; OVCAR-5 ovarian; OVCAR-4 ovarian; SK-OV-3 ovarian; IGROV1 ovarian; OVCAR-3 ovarian; HS 578T breast; NCI/ADR-RES ovarian.
What all share (test): NCI-60 one-dose screen, 48 h (100 = growth as untreated, 0 = no growth, -100 = all killed)
Holding throughout (details): 10 µM unless noted

Take `CNCCCC12CCC(c3ccccc31)c1ccccc12`: the growth with SK-MEL-2 melanoma was 100%; with EKVX NSCLC, 87.9%; in the assay with SN12C renal, 73.4%; with UO-31 renal, 58%; with TK-10 renal it was 80.2%; in the assay with ACHN renal, 80.6%. For the same molecule, the growth in the assay with CAKI-1 renal was 83.4%; in the assay with A498 renal, 93.7%; in the assay with CCRF-CEM leukemia it was 84.7%; with MOLT-4 leukemia, 89.6%; in the assay on RPMI-8226 leukemia, 91%; with OVCAR-8 ovarian, 99.7%. In addition, the growth in the assay on OVCAR-5 ovarian is 90.2%; in the assay with OVCAR-4 ovarian, 86.8%; with SK-OV-3 ovarian, 85.2%; with IGROV1 ovarian, 82.7%; in the assay with OVCAR-3 ovarian, 107%; in the assay with HS 578T breast it was 87.3%. In addition, the growth in the assay on NCI/ADR-RES ovarian was 89.5%.
With `COc1ccc(NC(=O)n2nc(/C=C\c3ccc(O)c(OC)c3)cc2/C=C\c2ccc(O)c(OC)c2)cc1`, the growth was 21.4% in the assay on SK-MEL-2 melanoma; 52.4% with EKVX NSCLC; 31.4% with SN12C renal; 22.7% in the assay on UO-31 renal; 63.8% with TK-10 renal; 26% with ACHN renal. The growth in the assay on CAKI-1 renal is 38.1%; in the assay with A498 renal, 82.5%; in the assay with CCRF-CEM leukemia, 11.8%; in the assay with MOLT-4 leukemia, 12.2%; with RPMI-8226 leukemia it was 21.3%; in the assay with OVCAR-8 ovarian, 32.8%. In addition, the growth in the assay on OVCAR-5 ovarian is 62.3%; with OVCAR-4 ovarian, 51.5%; in the assay on IGROV1 ovarian, 34.4%; in the assay on OVCAR-3 ovarian, 13.6%; with HS 578T breast, 28.7%; with NCI/ADR-RES ovarian, 23.9%.
For `COc1ccc(-c2ncnc3c2ncn3CC#CCCl)cc1`, the growth with SK-MEL-2 melanoma was 53.4%; with EKVX NSCLC, 115%; in the assay on SN12C renal, 46.3%; in the assay on UO-31 renal it was -86.7% (active); with TK-10 renal it was 69.8%; in the assay on ACHN renal, 52.8%. Besides, the growth with CAKI-1 renal is 61.8%; in the assay with A498 renal it was 55.7%; with CCRF-CEM leukemia it was 19.1%; in the assay on MOLT-4 leukemia it was 4.95% (active); in the assay with RPMI-8226 leukemia, 34.7%; in the assay on OVCAR-8 ovarian, 65.3%. Besides, the growth with OVCAR-5 ovarian was 97.7%; in the assay on SK-OV-3 ovarian, 85.8%; with IGROV1 ovarian it was 46.2%; in the assay on OVCAR-3 ovarian, 53.4%; in the assay with HS 578T breast it was 107%.
Take `CN1CCN(c2ccc(-c3cc4c(Nc5ccc(F)c(Cl)c5)ncnn4c3)cc2)CC1`: the growth in the assay with SK-MEL-2 melanoma is 103%; in the assay on EKVX NSCLC, 83.5%; with SN12C renal, 70.1%; in the assay with UO-31 renal, 82.7%; in the assay on TK-10 renal it was 73.6%; with ACHN renal, 44%. Besides, the growth is 66.8% in the assay on CAKI-1 renal; 61.9% in the assay on A498 renal; 28.9% in the assay with CCRF-CEM leukemia; 34.2% with MOLT-4 leukemia; 13.1% in the assay on RPMI-8226 leukemia; 70.4% in the assay with OVCAR-8 ovarian. In addition, the growth in the assay with OVCAR-5 ovarian was 95.2%; with SK-OV-3 ovarian, 92.7%; in the assay with IGROV1 ovarian, 49.5%; with OVCAR-3 ovarian, 77%; in the assay on HS 578T breast it was 75.2%; in the assay with NCI/ADR-RES ovarian, 72.5%.
As to `COc1ccc(C(=O)C[C@]2(O)C(=O)Nc3c(Cl)ccc(Cl)c32)cc1`, the growth is 37.5% in the assay on SK-MEL-2 melanoma; 51.2% in the assay with EKVX NSCLC; 39.8% in the assay with SN12C renal; 46.8% with UO-31 renal; 71.6% with TK-10 renal; 44.5% in the assay with ACHN renal. For the same molecule, the growth was 32.3% with CAKI-1 renal; -23.6% (active) with A498 renal; 15.8% with CCRF-CEM leukemia; 34.1% in the assay with MOLT-4 leukemia; 20.1% with RPMI-8226 leukemia; 33.1% in the assay on OVCAR-8 ovarian. Further, the growth was 52.1% with OVCAR-5 ovarian; 33.1% in the assay on SK-OV-3 ovarian; 34.8% in the assay on IGROV1 ovarian; 9.64% (active) in the assay on OVCAR-3 ovarian; -3.94% (active) with HS 578T breast.
As to `COc1cccc2nc3n(c12)C(c1c(F)cccc1F)SC3` (stereo not drawn), the growth is 86.2% in the assay on SK-MEL-2 melanoma; 101% with EKVX NSCLC; 100% with SN12C renal; 77.6% in the assay with UO-31 renal; 115% in the assay with TK-10 renal; 92.7% in the assay with ACHN renal. For the same molecule, the growth with CAKI-1 renal is 106%; in the assay on A498 renal, 103%; in the assay on CCRF-CEM leukemia it was 89.5%; in the assay with MOLT-4 leukemia, 87%; in the assay with RPMI-8226 leukemia it was 70.4%; with OVCAR-8 ovarian it was 103%. Moreover, the growth with OVCAR-5 ovarian is 80.8%; in the assay with SK-OV-3 ovarian, 101%; in the assay with IGROV1 ovarian, 7.38% (active); in the assay with OVCAR-3 ovarian it was 132%; in the assay on HS 578T breast, 92.7%; with NCI/ADR-RES ovarian it was 95.7%.
On to `O=c1[nH][n+](-c2ccc(Br)cc2)no1`, for which the growth in the assay on SK-MEL-2 melanoma was 55.8%; in the assay on EKVX NSCLC it was 60.8%; in the assay with SN12C renal, 66.7%; in the assay on UO-31 renal, 22.7%; in the assay on TK-10 renal, 63.8%; in the assay with ACHN renal it was 37.8%. Further, the growth with CAKI-1 renal is 18.5%; with A498 renal it was 93.8%; in the assay on CCRF-CEM leukemia, 55.1%; with MOLT-4 leukemia, 41.5%; with RPMI-8226 leukemia, 56.6%; with OVCAR-8 ovarian it was 55.7%. For the same molecule, the growth is 74.7% with OVCAR-5 ovarian; 57.9% in the assay on OVCAR-4 ovarian; 82.3% in the assay with SK-OV-3 ovarian; 62.1% in the assay on IGROV1 ovarian; 58.8% in the assay with OVCAR-3 ovarian; 97.7% with HS 578T breast. For the same molecule, the growth in the assay with NCI/ADR-RES ovarian was 73.9%.
On to `COc1ccc(-c2cnc3ccccc3n2)cc1`, for which the growth was 112% with SK-MEL-2 melanoma; 88.2% in the assay on EKVX NSCLC; 93.7% with SN12C renal; 81.9% in the assay on UO-31 renal; 91.3% in the assay with TK-10 renal; 97.9% in the assay with ACHN renal. Besides, the growth with CAKI-1 renal is 84.4%; in the assay on A498 renal, 95%; in the assay on CCRF-CEM leukemia, 97.4%; with MOLT-4 leukemia, 103%; in the assay with RPMI-8226 leukemia, 97.2%; in the assay on OVCAR-8 ovarian it was 99.7%. Moreover, the growth with OVCAR-5 ovarian is 92.6%; in the assay on OVCAR-4 ovarian it was 94.2%; in the assay with IGROV1 ovarian, 94.9%; in the assay on OVCAR-3 ovarian, 103%; with HS 578T breast, 89.4%; in the assay on NCI/ADR-RES ovarian it was 102%.
As to `COc1ccc(CNC(=O)C(=O)[C@H](Cc2ccccc2)NC(=O)c2[nH]c3ccccc3c(=O)c2C)cc1`, the growth in the assay on SK-MEL-2 melanoma is 109%; with EKVX NSCLC it was 95.5%; in the assay with SN12C renal, 86.6%; in the assay on UO-31 renal, 97.4%; in the assay on TK-10 renal it was 98.8%; with ACHN renal it was 100%. The growth with CAKI-1 renal is 94.4%; in the assay with A498 renal, 100%; in the assay with CCRF-CEM leukemia, 110%; with MOLT-4 leukemia, 97.7%; in the assay with RPMI-8226 leukemia, 102%; in the assay with OVCAR-8 ovarian, 102%. For the same molecule, the growth in the assay with OVCAR-5 ovarian was 102%; with OVCAR-4 ovarian, 99.5%; in the assay on SK-OV-3 ovarian, 108%; in the assay on IGROV1 ovarian, 98.3%; in the assay with OVCAR-3 ovarian, 103%; in the assay on HS 578T breast, 98.8%. Moreover, the growth in the assay with NCI/ADR-RES ovarian is 108%.
